Data as given in PubChem BioAssay (NCATS).
Inconclusive results are not listed. Where a call stands in place of a potency, no number is given. The source made the active and inactive calls. The call rests on the fitted dose curve; in most records, active means well fitted inhibition curve with a large enough effect; inconclusive means small, poorly fitted or top-dose-only effect; inactive means flat fitted curve, though single readings scatter. Where a SMILES comes first, the peptide text is derived from it. [ ]: non-standard residue; d: D form. pGlu = O=C1CC[C@@H](C(=O)O)N1

Experiment: qHTS to identify inhibitors of the type 1 interferon - major histocompatibility complex class I in skeletal muscle: primary screen against the NCATS Pharmaceutical Collection (AID 1347407);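 further: luminescence of HiBiT knocked into endogenous HLA-B as interferon-induced MHC class I level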
Conditions: human skeletal muscle cells, IFN-b-induced MHC-I HiBiT luminescence, 24 h; series mostly up to 45.9 µM
Procedure, shortened: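 A qHTS format is used: 8-point, 1:5 compound series with 46 uM top final concentration, applied alongside 4 ng/ml IFN-beta to HLA-B*08:01-HiBiT knock-in myoblasts. Luminescence is measured after 24 h treatment.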

Which Potency does the source give for `O=C1NC(c2ccccc2)(c2ccccc2)C(=O)N1COP(=O)(O)O` here?
The Potency was “inactive”.

With `CC(=O)N[C@@H](CO)C(=O)N[C@@H](CC(=O)O)C(=O)N[C@@H](CCCCN)C(=O)N1CCC[C@H]1C(=O)O` (Ac-SDKP-OH) as the compound, how does the Potency read?
Its Potency is “inactive”.

For `Nc1ccc(C(=O)OCC(O)CO)cc1` (centres undefined), which Potency is on record?
The Potency was “inactive”.

With `Cc1c(F)cc2c(=O)c(C(=O)O)cn3c2c1CCC3C` (centres undefined) as the compound, how does the Potency read?
The Potency was “inactive”.

For `CN1CCC(N(Cc2cccs2)c2ccccc2)CC1`, which Potency is on record?
Its Potency is “inactive”.

For `Cc1nc([N+](=O)[O-])cn1-c1ccc([N+](=O)[O-])cc1`, which Potency is on record?
Its Potency is “inactive”.

With `CC1CC(=O)NN=C1c1ccc(NCC(C)(C)NCC(O)COc2cc(Cl)ccc2C#N)cc1` (centres undefined) as the compound, how does the Potency read?
The Potency was “inactive”.

Which Potency does the source give for `O=C(O)Cn1cnnn1` here?
The Potency was “inactive”.

With `CO[C@@]1(NC(=O)CSC[C@@H](N)C(=O)O)C(=O)N2C(C(=O)O)=C(CSc3nnnn3C)CS[C@@H]21` as the compound, how does the Potency read?
Its Potency is “inactive”.

For `CCNC(=O)[C@@H]1CCCN1C(=O)[C@H](CCCN=C(N)N)NC(=O)[C@H](CC(C)C)NC(=O)CNC(=O)[C@H](Cc1ccc(O)cc1)NC(=O)[C@H](CO)NC(=O)[C@H](Cc1c[nH]c2ccccc12)NC(=O)[C@H](Cc1cnc[nH]1)NC(=O)[C@@H]1CCC(=O)N1` ([pGlu]HWSYGLRP-NHEt), which Potency is on record?
Its Potency is “inactive”.

Which Potency does the source give for `CC(C)C(=O)OCc1cccc(OC(=O)[C@@H]2N3C(=O)[C@@H](NC(=O)Cc4ccccc4)[C@H]3SC2(C)C)c1` here?
Its Potency is “inactive”.

For `CN(C)CCN1CCN(c2cccc(Cl)c2)C1=O`, which Potency is on record?
Its Potency is “inactive”.

With `CN=C(N)NC(=O)Nc1c(C)cccc1C` as the compound, how does the Potency read?
The Potency was “inactive”.

Which Potency does the source give for `CN1CCCN(C(c2ccccc2)c2ccc(Cl)cc2)CC1` (centres undefined) here?
The Potency was “inactive”.
